PubChem BioAssay AID1159580 (chemical genetic matrix, 2015)
“And” between values parts separate entries of the source, which are not always exact repeats. Equal entries are not always repeated. Screen size: about 5,500 compounds; about 2,000 (36%) were called active. Inconclusive results (about 18%) are left out. Rule as the data show it: active = normalized growth mostly below about 0.91 (no sharp cut-off); inconclusive = no clear call, values can overlap the other calls; inactive = mostly above about 0.92. The list shows a part of the results.

Assay: chemical genetic growth profiling, strain panel (AID 1159580);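 also: tested at 20 µM; growth read once vehicle control cultures reached saturation at 30 °C; 1 = growth at the plate median or of vehicle wells; lower values mean less growth of the strain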
Settings: S. cerevisiae deletion strains, growth OD

Measured: normalized growth

CCN(CC)CCOC(=O)C(c1ccccc1)c1ccccc1
inactive: locus YAL013W, strain DEP1, active compounds read low 0.982 | locus YAL021C, strain ccr4, active compounds read low 0.964 | locus YAL026C, strain drs2, active compounds read low 0.975 | locus YAL030W, strain snc1, active compounds read low 0.948 | locus YBL061C, strain skt5, active compounds read low 0.965 | locus YBR009C, strain hhf1, active compounds read low 0.99 | locus YBR021W, strain FUR4, active compounds read low 0.989 | locus YBR023C, strain chs3, active compounds read low 0.957 | locus YBR171W, strain sec66, active compounds read low 0.971 | locus YBR229C, strain ROT2, active compounds read low 1 | locus YBR231C, strain swc5, active compounds read low 0.967 | locus YBR279W, strain paf1, active compounds read low 0.971 | locus YCL011C, strain gbp2, active compounds read low 0.948 | locus YCL016C, strain dcc1, active compounds read low 0.987 | locus YCL029C, strain bik1, active compounds read low 0.979 | locus YCL069W, strain vba3, active compounds read low 0.976 | locus YCR088W, strain abp1, active compounds read low 0.968 | locus YDL005C, strain med2, active compounds read low 0.958 | locus YDL035C, strain GPR1, active compounds read low 0.988 | locus YDL040C, strain nat1, active compounds read low 0.972 | locus YDL074C, strain BRE1, active compounds read low 1.01 | locus YDL101C, strain DUN1, active compounds read low 0.995 | locus YDL134C, strain PPH21, active compounds read low 0.997 | locus YDL185W, strain tfp1, active compounds read low 0.96 | locus YDL192W, strain arf1, active compounds read low 0.989 | locus YDR001C, strain nth1, active compounds read low 0.964 | locus YDR069C, strain doa4, active compounds read low 0.936 | locus YDR101C, strain arx1, active compounds read low 1.01 | locus YDR137W, strain rgp1, active compounds read low 0.994 | locus YDR159W, strain sac3, active compounds read low 0.947 | locus YDR162C, strain NBP2, active compounds read low 0.961 | locus YDR195W, strain ref2 0.889 | locus YDR297W, strain sur2, active compounds read low 0.974 | locus YDR318W, strain mcm21, active compounds read low 0.986 | locus YDR334W, strain swr1, active compounds read low 0.943 | locus YDR335W, strain msn5, active compounds read low 0.976 | locus YDR388W, active compounds read low 1 | locus YDR392W, strain spt3, active compounds read low 1.01 | locus YDR502C, strain sam2, active compounds read low 1 | locus YEL003W, strain gim4, active compounds read low 0.972 | locus YEL037C, strain rad23, active compounds read low 0.973 | locus YEL061C, strain CIN8 (second series), active compounds read low 0.957 | locus YEL061C, strain CIN8, active compounds read low 0.987 | locus YER015W, strain faa2, active compounds read low 0.984 | locus YER016W, strain bim1, active compounds read low 0.976 | locus YER110C, active compounds read low 0.968 | locus YER111C, strain swi4, active compounds read low 0.957 | locus YER155C, strain BEM2 (second series), active compounds read low 0.951 | locus YER155C, strain BEM2, active compounds read low 1.01 | locus YER167W, strain BCK2, active compounds read low 0.993 | locus YFR010W, strain ubp6, active compounds read low 0.959 | locus YGL078C, strain dbp3, active compounds read low 0.987 | locus YGL086W, strain mad1, active compounds read low 0.995 | locus YGL167C, strain pmr1, active compounds read low 0.962 | locus YGL173C, strain kem1, active compounds read low 0.98 | locus YGL227W, strain vid30, active compounds read low 0.961 | locus YGL240W, strain doc1, active compounds read low 0.963 | locus YGL248W, strain PDE1, active compounds read low 1.01 | locus YGL253W, strain hxk2, active compounds read low 0.97 | locus YGR135W, strain pre9, active compounds read low 0.955 | locus YGR229C, strain SMI1, active compounds read low 0.979 | locus YGR252W, strain gcn5, active compounds read low 0.994 | locus YHR013C, strain ard1, active compounds read low 0.964 | locus YHR027C, strain rpn1, active compounds read low 0.971 | locus YHR030C, strain SLT2, active compounds read low 0.981 and 0.995 | locus YHR079C, strain IRE1 (second series), active compounds read low 0.99 | locus YHR079C, strain IRE1, active compounds read low 0.986 | locus YHR094C, strain hxt1, active compounds read low 0.993 | locus YHR129C, strain ARP1, active compounds read low 0.99 | locus YHR142W, strain chs7, active compounds read low 0.967 | locus YHR200W, strain rpn10, active compounds read low 0.975 | locus YIL066C, strain RNR3, active compounds read low 1 | locus YIL073C, strain SPO22, active compounds read low 0.935 | locus YIL125W, strain kgd1, active compounds read low 1 | locus YIR030C, strain dcg1, active compounds read low 0.987 | locus YJL092W, strain hpr5, active compounds read low 0.964 | locus YJL095W, strain BCK1 (second series), active compounds read low 0.973 | locus YJL095W, strain BCK1, active compounds read low 1.02 and 0.981 | locus YJL115W, strain asf1, active compounds read low 0.949 | locus YJL129C, strain trk1, active compounds read low 0.972 | locus YJL134W, strain LCB3, active compounds read low 0.989 | locus YJL154C, strain vps35, active compounds read low 0.959 | locus YJL164C, strain tpk1, active compounds read low 0.993 | locus YJL166W, strain qcr8, active compounds read low 0.958 | locus YJL168C, strain set2, active compounds read low 1 | locus YJL187C, strain SWE1 (second series), active compounds read low 1.01 | locus YJR043C, strain POL32, active compounds read low 0.998 | locus YJR066W, strain TOR1, active compounds read low 0.963 | locus YKL009W, strain mrt4, active compounds read low 0.959
